Consider 98 compounds from PubChem BioAssay AID576 (NMMLSC, 2007).

Out of some 24,000 compounds screened, about 150 (0.62%) were called active.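 Rule for the calls: active = fluorescence ratio above 2.44, which is 1 plus 3 SD of all ratios; inconclusive = signal too bright to measure linearly, ratio around 10 or more; inactive = fluorescence ratio below 2.44.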 For the sample, actives were picked, then their nearest neighbours and some compounds at random.

A short description of this assay: compound autofluorescence on Jurkat cells, primary screen, artefact control for VLA-4 allosteric ligand project, cell-based, flow cytometry (AID 576).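 Note: green fluorescence of cells measured with 488 nm excitation and 530 nm emission; tested at 10 µM compound in the well.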 To be noted: hits give high values, 1 = vehicle-only cell background.
Consider `CCOC(=O)N1CCN(S(=O)(=O)c2cc3c(cc2C)NC(=O)CO3)CC1`, for which the fluorescence ratio was 1.09 (inactive). Consider `O=C(O)CC(c1ccccc1)n1cnnn1` (stereo not drawn), for which the fluorescence ratio is 0.92 (inactive). As for `CC1CCCC(N2CCN(C(=O)c3ccc(F)cc3)CC2)C1` (stereo not drawn), the fluorescence ratio was 0.93 (inactive).

In the case of `O=S1(=O)CCN2C(=N1)SC1=C2CCN(Cc2ccccc2)C1`, the fluorescence ratio was 0.99 (inactive).

For the compound `O=C(CN1CCN(c2ccc(F)cc2)CC1)Nc1cccc(C(F)(F)F)c1`, the fluorescence ratio is 0.96 (inactive). For the compound `O=C(O)CCN1C(=O)CC2(CCCCC2)C1=O`, the fluorescence ratio is 1 (inactive).

For the compound `CC(C)NC(=O)CCCn1c(=S)[nH]c2cc3c(cc2c1=O)OCO3`, the fluorescence ratio is 1.14 (inactive). Regarding `Cc1ccc(S(=O)(=O)NCCN2CCOCC2)cc1C`, the fluorescence ratio is 1.05 (inactive).

`CCOC(=O)C1CCN(C(=O)C2CCN(S(=O)(=O)CC)CC2)CC1`: the fluorescence ratio was 1.02 (inactive).

Regarding `Fc1ccc2nc(Nc3nc4c(s3)CCCC4)sc2c1`, the fluorescence ratio was 4.43 (active). Next, `O=C(Cn1nc(Cc2cccnc2)c2ccccc2c1=O)NCC1CCCO1` (stereo not drawn): 1.02 (inactive).

Turning to `CCN(CC)CCCNC(=O)c1cc(-c2cccc(Cl)c2)on1`, the fluorescence ratio is 1.16 (inactive).

Turning to `CCOC(=O)C1CCN(C(=O)C2CCN(S(=O)(=O)N3CCCC3)CC2)CC1`, the fluorescence ratio was 0.96 (inactive). As to `Cc1ccc(S(=O)(=O)NCc2csc(C)n2)c(C)c1`, the fluorescence ratio was 0.95 (inactive). `CCOC(=O)c1ccc(NC(=O)Cn2nnc(-c3ccc(C)cc3)n2)cc1`: the fluorescence ratio was 1.04 (inactive). On to `O=C1OC(NC(=O)c2ccccc2)C(N2CCOCC2)=C1Cl` (stereo not drawn), for which the fluorescence ratio is 1.07 (inactive).

Regarding `COCCOC(=O)C1=C(C)NC(=O)CC1c1cc2c(cc1Br)OCO2` (stereo not drawn), the fluorescence ratio is 0.99 (inactive). Turning to `CCn1ncc(C2=NOC(C(=O)N3CCN(c4ccccc4)CC3)C2)c1C` (stereo not drawn), the fluorescence ratio is 1.1 (inactive). With `CCCC(=O)NC(C)C(c1cccs1)N1CCN(c2ccccc2)CC1` (stereo not drawn), the fluorescence ratio is 1.12 (inactive). The same measure for `CC(=O)c1c(N2CCOCC2)nc(=S)n(Cc2ccccc2)c1C`: 1.3 (inactive).

`CC(=O)N1C(=O)C2(Nc3ccccc3N2)c2ccccc21`: the fluorescence ratio was 1.04 (inactive). With `CCCCN(C)Cc1c(C)[nH]c2ccc(Cl)cc2c1=O`, the fluorescence ratio was 1.01 (inactive). Turning to `COc1ccc(OC)c(C(=O)c2ccc(C(=O)O)cc2)c1`, the fluorescence ratio is 0.99 (inactive). Take `CCCOc1ccc(C2c3c(oc4cc(C)c(C)cc4c3=O)C(=O)N2CCCN2CCOCC2)cc1` (stereo not drawn): the fluorescence ratio was 0.94 (inactive). Next, `COc1ccccc1CNC(=O)Cn1cc2c(n1)CCCC2`: 1.04 (inactive); `O=C(CN1CCOc2ccccc21)N1CCC(Cc2ccccc2)CC1`: 1.07 (inactive); `CCCS(=O)(=O)C(=C1Nc2ccccc2N1)S(=O)(=O)CCC`: 1.04 (inactive). `Cc1cc(=O)n2nc(N3CCCC(C(=O)N4CCN(C)CC4)C3)sc2n1` (stereo not drawn): the fluorescence ratio was 1.07 (inactive). Regarding `CCN(CC(=O)Nc1ccc2c(c1)OCCO2)Cc1cc(=O)oc2cc(C)c(C)cc12`, the fluorescence ratio is 1.06 (inactive). On to `CCc1ccc(NC(=O)CSc2nc3ccccc3c(=O)n2CCN2CCOCC2)cc1`, for which the fluorescence ratio is 1.15 (inactive). Regarding `COc1ccc(C2C(C(=O)N3CCN(c4ccc(OC)cc4)CC3)c3ccccc3C(=O)N2C)cc1` (stereo not drawn), the fluorescence ratio was 1.1 (inactive). On to `COCCOC(=O)C1=C(C)N=c2s/c(=C\c3cccs3)c(=O)n2C1c1cccs1` (stereo not drawn), for which the fluorescence ratio is 1.11 (inactive). Consider `c1cc(-c2nn[nH]n2)ccc1CN1CCCCC1`, for which the fluorescence ratio is 1.02 (inactive).

As to `Cc1ccc(-c2cc(C(F)(F)F)n3nc(C(=O)N4CCCC4)cc3n2)cc1`, the fluorescence ratio is 1.02 (inactive). Take `COc1ccc(C(CC(=O)O)NC(=O)Cc2ccccc2)cc1` (stereo not drawn): the fluorescence ratio was 0.92 (inactive). Next, `C=C1c2cc(CC)ccc2NC(=O)N1c1ccc(C)cc1`: 1.01 (inactive).

As to `CC1(C)Oc2ccc3ccc(=O)oc3c2/C(=C/NCCO)C1=O`, the fluorescence ratio was 1.15 (inactive). Next, `COC(=O)C(C)Sc1nc2c(c(=O)n(C)c(=O)n2C)n1Cc1cccc(C)c1` (stereo not drawn): 1.09 (inactive); `Nc1nonc1-c1nc2ccccc2n1CCC(=O)O`: 1.57 (inactive); `CCOC(=O)C1CCCN(C(=O)C2CCN(c3nnc(-n4cccc4)s3)CC2)C1` (stereo not drawn): 1.06 (inactive). For `CNC(=O)c1ccc2nc(NC(C)=O)sc2c1`, the fluorescence ratio is 1.01 (inactive). For the compound `COc1cccc(NC(=O)C2CCCN2C(=O)OCc2ccccc2)c1` (stereo not drawn), the fluorescence ratio was 1.04 (inactive).

As for `COc1ccc(-c2cc3ccc(OCc4nn[nH]n4)cc3oc2=O)cc1`, the fluorescence ratio was 1.09 (inactive). With `Cc1cccc(N2CCN(S(=O)(=O)c3ccc4c(c3)c(=O)n(C)c(=O)n4C)CC2C)c1` (stereo not drawn), the fluorescence ratio was 1.11 (inactive). For `Cc1nc(SCC(=O)Nc2cc(C)on2)c2c3c(sc2n1)CCCC3`, the fluorescence ratio was 1.28 (inactive). For the compound `O=C(CN1CCOCC1)Nc1c2c(nc3c1CCC3)CCC2`, the fluorescence ratio is 0.96 (inactive).

With `O=C(CC1N=C2c3ccccc3N=C(SCc3ccccc3Cl)N2C1=O)NCc1ccco1` (stereo not drawn), the fluorescence ratio was 1.18 (inactive). As to `COCCn1c(=O)[nH]c2cc(C(=O)NCc3cccnc3)ccc2c1=O`, the fluorescence ratio is 1.03 (inactive). For `Cc1cccc(NC(=O)C2CCN(S(=O)(=O)c3cccc4cccnc34)CC2)c1`, the fluorescence ratio is 1.03 (inactive).

Turning to `CCCOc1ccc(-c2nc(N)n[nH]2)cc1`, the fluorescence ratio is 1.01 (inactive).

In the case of `CCC1CCCCN1CCNS(=O)(=O)c1ccc2c(c1)CCN2C(C)=O` (stereo not drawn), the fluorescence ratio was 1.02 (inactive). Consider `Cc1ccc(NC(=O)C2CCCN(S(=O)(=O)c3c(C)noc3C)C2)c(C)c1` (stereo not drawn), for which the fluorescence ratio is 1.07 (inactive). Regarding `Cc1ccc(-c2ccc(=O)n(CC(=O)NCCCN3CCCCC3)n2)cc1`, the fluorescence ratio was 1.06 (inactive). In the case of `CCOc1ccc(-c2nnc3ccc(SC)nn23)cc1`, the fluorescence ratio was 0.96 (inactive). On to `Cc1cc(NC(=O)CSCc2nc(-c3cccc(Cl)c3)oc2C)no1`, for which the fluorescence ratio was 1.07 (inactive). `COCCCNC(=O)CCc1nc2cccnc2n1Cc1ccc(OC)cc1`: the fluorescence ratio is 1.04 (inactive). Next, `CCOc1ccc(CNC(=O)C2CC(=O)N(C3CCCC3)C2)cc1OC` (stereo not drawn): 0.92 (inactive); `O=C(NCc1ccc2c(c1)OCO2)c1cc2c(s1)CS(=O)(=O)C2`: 1.08 (inactive).

Turning to `Fc1ccc2nc(N3CCCCC3)sc2c1`, the fluorescence ratio is 1.31 (inactive). With `Cc1c(C(=O)NCCN2CCOCC2)sc2nc(-c3ccc(F)cc3)cn12`, the fluorescence ratio is 1.22 (inactive). Turning to `CCOc1ccc(N(CC(=O)OC)S(=O)(=O)c2c(C)noc2C)cc1`, the fluorescence ratio is 1.04 (inactive). Next, `CCOC(=O)N1CCC(NC(=O)COc2cc(=O)n(C)c3ccccc23)CC1`: 0.98 (inactive); `CC(C)OCCCNC(=O)C1CC(=O)N(C2CCCCCCC2)C1` (stereo not drawn): 0.98 (inactive).

Consider `N#CC1=C(N)Oc2cc(O)ccc2C1C1CCCCC1` (stereo not drawn), for which the fluorescence ratio is 1.18 (inactive). In the case of `COc1ccccc1-c1c(C)nn2c(C)c(C(C)=O)cnc12`, the fluorescence ratio is 0.98 (inactive). The same measure for `CC(=O)Nc1ccc(S(=O)(=O)Nc2nc3n(n2)C(c2ccccc2)CC(=O)N3)cc1` (stereo not drawn): 1.06 (inactive); for `CC1CCN(Cc2nc3c(c(=O)n(C)c(=O)n3C)n2Cc2cccc3ccccc23)CC1`: 1.06 (inactive); for `COc1ccc(N2C(=O)CCC(C(=O)N(C)C3CCCCC3)C2c2ccc(OC)c(OC)c2)cc1` (stereo not drawn): 0.98 (inactive).

Regarding `ON=C1/C(=N\O)CC2(C/C1=N/O)OCCO2`, the fluorescence ratio was 1.11 (inactive).

On to `Cc1cc(N2C(=O)c3ccc(C(=O)NCc4ccccc4)cc3C2=O)no1`, for which the fluorescence ratio is 1.09 (inactive).

Take `Cc1noc(C)c1CSc1nc2cc(S(=O)(=O)N3CCOCC3)ccc2o1`: the fluorescence ratio is 1.05 (inactive). On to `O=C(NCc1ccco1)C1CCCN(S(=O)(=O)c2cccc3nonc23)C1` (stereo not drawn), for which the fluorescence ratio was 1.11 (inactive). For the compound `Cn1c(=O)[nH]c(=O)c2c1nc(CN(Cc1ccccc1)Cc1ccccc1)n2CCN1CCOCC1`, the fluorescence ratio was 1.16 (inactive). The same measure for `Cn1c(=O)cc(SCC(=O)N2CCN(C(=O)c3ccco3)CC2)c2ccccc21`: 1.12 (inactive); for `CCC1=C/C(=C\c2ccc3c(c2)OCO3)C(=O)S1`: 1.11 (inactive). Take `CCn1cc(C(=O)NC2CCCCCC2)c(=O)c2cc(S(=O)(=O)N3CCCCC3)ccc21`: the fluorescence ratio is 1.18 (inactive). As for `CCc1c(C)c2c(C)[nH]nc2oc1=O`, the fluorescence ratio is 1.2 (inactive). For `Cc1nc(C)c2c(c1C(F)(F)F)-c1ccccc1C2(F)F`, the fluorescence ratio is 1.11 (inactive). As to `O=C(Nn1cc(C(=O)N2CCN(c3ccccc3F)CC2)c2ccccc2c1=O)c1cnccn1`, the fluorescence ratio is 1.02 (inactive). `COc1ccc(N2C(=O)CCC(C(=O)Nc3ccccn3)C2c2ccc(OC)c(OC)c2)cc1` (stereo not drawn): the fluorescence ratio is 1.01 (inactive). As to `CCOC(=O)n1c(SCC(=O)N(CC)CC)nc2ccccc21`, the fluorescence ratio is 0.99 (inactive). Regarding `Cc1cc(NC(=O)CN2CCC(O)(c3cccc(F)c3)CC2)no1`, the fluorescence ratio is 1.02 (inactive). For `COc1ccccc1N1CCN(Cc2nnnn2CCc2ccccc2)CC1`, the fluorescence ratio is 0.99 (inactive). For `Cc1nc2sc(C(c3ccco3)N3CCC4(CC3)OCCO4)c(O)n2n1` (stereo not drawn), the fluorescence ratio is 1.05 (inactive). Next, `C=CCNC(=O)CSc1nc2sc(C)c(C)c2c(=O)[nH]1`: 1.07 (inactive); `O=C(O)C1CCCN(S(=O)(=O)c2cccc3cccnc23)C1` (stereo not drawn): 0.95 (inactive). In the case of `Cc1cc(NC(=O)c2cc(-c3cccs3)on2)nn1Cc1ccc(Cl)cc1`, the fluorescence ratio was 1.05 (inactive). As to `CC(C)C(=O)Nc1c(C(=O)c2ccc(F)cc2)oc2ccccc12`, the fluorescence ratio is 0.99 (inactive). As for `CCCCC(=O)N(c1ccc(OC)cc1)C1C=CS(=O)(=O)C1` (stereo not drawn), the fluorescence ratio is 1.03 (inactive). On to `CCCCc1nc2c(=O)[nH]c3ccccc3c2o1`, for which the fluorescence ratio was 1.21 (inactive).

With `CCOC(=O)Cn1c(=O)oc2cc(S(=O)(=O)NCC3CCCO3)ccc21` (stereo not drawn), the fluorescence ratio is 1.88 (inactive). As for `CCOC(=O)C1CCCN(C(=O)c2sc3nc(C)nc(N4CCOCC4)c3c2C)C1` (stereo not drawn), the fluorescence ratio was 1.03 (inactive). For `O=C(Nc1ccccc1C(=O)N1CCOCC1)C1CCC(=O)N1C1CCCC1` (stereo not drawn), the fluorescence ratio is 1.04 (inactive). The same measure for `COc1ccccc1-n1cnc2cc(C(=O)NCC3CCCO3)ccc21` (stereo not drawn): 1.03 (inactive). With `COc1cc2c(cc1OC)C(c1ccc(C)o1)CC(=O)N2` (stereo not drawn), the fluorescence ratio was 1 (inactive).

Consider `COCCNC(=O)CN1C(=O)CSc2ncccc21`, for which the fluorescence ratio is 1.05 (inactive). `Cc1cc(C)c2c(n1)nn1c(N3CCN(c4cccc(Cl)c4)CC3)cc(C)nc21`: the fluorescence ratio was 1.1 (inactive). Consider `c1cnn(-c2cc(N3CCOCC3)ncn2)c1`, for which the fluorescence ratio is 1.1 (inactive).
